Source: PubChem BioAssay AID651551 (Sanford-Burnham Center for Chemical Genomics, 2012)

Target: PEG-3 (UniProt Q6IN02)
Assay: GAPDH versus PEG-3 reporter suppression – cell-based, luminescence, counter-screen for PEG-3 promoter inhibitor project, SAR follow-up (AID 651551)
Details: HeLa PEG-Prom / GAPDH luciferase reporter, 6 or 24 h, run 2, 24 h; at 99 µM (top of the series)

SMILES: Cc1cc(NC(=O)c2cccc(C)c2C)n(-c2nc3ccccc3[nH]2)n1
- inhibition % (higher = more inhibition): 24%

SMILES: Cc1cc(NC(=O)c2ccccc2)n(-c2nc3ccccc3n2C)n1
- inhibition % (higher = more inhibition): 12.8%

SMILES: COc1ccc(-n2nc(C(=O)NCC(=O)Nc3cccc(OC)c3)c3ccccc3c2=O)cc1
- inhibition % (higher = more inhibition): 21.2%

SMILES: COCCCNC(=O)c1ccc(Cn2c(=O)c3ccccc3n(Cc3ccccc3C#N)c2=O)cc1
- inhibition % (higher = more inhibition): 54.9%

SMILES: CCn1cc(C(=O)NCc2ccco2)c(=O)c2cc(S(=O)(=O)N3CCCC3)ccc21
- inhibition % (higher = more inhibition): 24%

SMILES: COc1ccc(-n2nc(C(=O)NCC(=O)Nc3cc(OC)c(OC)c(OC)c3)c3ccccc3c2=O)cc1OC
- inhibition % (higher = more inhibition): 40.8%
